Drawing on the supplement of paper PMC5940239, this text covers IC90 and percent growth for 38 compounds.

One experiment relates to Madurella mycetomatis MM55. The experiment is described as follows: IC90; higher = less potent. The conditions noted are these: 7 days.
For the compound `CC1=Nc2ccc(Cl)cc2C(O)(c2ccc(C)cc2)N1CCN1CCCCC1` (stereo unspecified), the concentration for an effect of 90% (IC90) – broadly, the point of the concentration-response curve where the effect stands at 90% – stood at 92.3 µM. `CCc1c(C)nc(-n2nc(C)cc2NC(=O)c2ccccc2SC)[nH]c1=O` displayed an IC90 of 15.1 µM. In turn, `CCC(Sc1nc2ccccc2o1)C(=O)Nc1nccs1` (stereo unspecified) showed an IC90 of 56.5 µM. Still for that read-out and setting: as for `COc1cc(C2=NCCN2)cc2cc(-c3ccc(C4=NCCN4)cc3)oc12`, the figure is 88.8 µM. The same measure, in the same setting: as for `O=C(c1cc2ccccc2o1)N1CCN(Cc2ccc3c(c2)OCO3)CC1`, the figure is 87.5 µM; as for `c1ccc(C[C@@H]2CN(c3nccc(Oc4ccc(-n5ccnc5)cc4)n3)CCN2)cc1`, 91.2 µM.

In turn, `CC(C)(C)n1nc(Cc2ccc(F)c(Cl)c2)c2c(N)ncnc21` displayed an IC90 of 93 µM. For `Cc1ccc(-c2nc(CN(Cc3ccccn3)C(C)C)cs2)o1`, the IC90 came to 90 µM. Compound `COc1ccc(C2=NN(C3CCCCCC3)C(=O)[C@@H]3CC=CC[C@H]23)cc1OCCCCOc1ccc(-c2nn[nH]n2)cc1` displayed a concentration for an effect of 90% (IC90) of 53.5 µM.

`CCCn1nnc(NC(=O)COc2ccc(C3CCCCC3)cc2)n1` came in with an IC90 of 94.3 µM. As for `CCCn1c(NC(=O)c2ccc3ccccc3n2)nc2ccccc21`, the IC90 stood at 9.85 µM. `Cc1cc(C)c2cc(C(=O)NC3CCCCCCC3)[nH]c2c1` came in with an IC90 of 94.3 µM. `O=C1N(Cc2cc3ccccc3s2)CC2CN(Cc3ccccc3)CCN12` (stereo unspecified): the IC90 was determined as 91.8 µM. `O=C(c1ccc(NCCO)cc1)C1C[C@H]1c1ccc(Cl)cc1` (stereo partly specified): the IC90 worked out at 38 µM. As to `CNC(=O)c1nn(C)c2c1C(C)(C)Cc1cnc(Nc3ccc(N4CCN(C)CC4)cc3)nc1-2`, the IC90 came to 21.5 µM. `c1cncc(NCc2ccc(-c3cc4ccncc4cc3OC3CCNCC3)s2)c1` gave an IC90 of 88.5 µM. Still for that read-out and setting: next, `COc1cc(CN2CCC3(C=Cc4ccccc43)CC2)cc2c1OCO2`: 91.5 µM; `Cc1ncc(-c2ccnc(Nc3ccc(S(C)(=O)=O)cc3)n2)n1C(C)C`: 96.9 µM.

As to `CN(C)c1cc(NC(=O)Nc2ccccc2)c2ccccc2n1`, the IC90 stood at 59.1 µM. `c1ccc2c(c1)CN(CC1CC1)CC1(CCN(Cc3c[nH]c4cnccc34)CC1)O2` yielded an IC90 of 96 µM.

The subject of another experiment is Madurella mycetomatis MM55. The experiment is described as follows: percent growth relative to solvent control; higher = less inhibition, active = 20 or less. Conditions: 100 µM; 7 days.
In the case of `O=C(NCCc1ccccc1)c1cc(-c2cccnc2)cnc1NCC1CC1`, the percent growth was 1.69% (active).

As for `FC(F)(F)c1cc(NCCc2ccccc2)nc(-c2ccccn2)n1`, the percent growth is -0.699% (active).

For the compound `COc1ccc(CCN2CCC(NCc3cccc(N(C)C)c3)CC2)cc1`, the percent growth was -0.197% (active). On to `CC(C)(C)c1ccc(N[C@@H]2CCCC[C@H]2NC(=O)c2ccco2)cc1`, for which the percent growth is -1.4% (active). As for `CCCCCCCCCCCCCCCCOP(=O)([O-])OCC[N+](C)(C)C`, the percent growth was -0.857% (active). The same measure, in the same setting: next, `O=C(Nc1nc(-c2ccccn2)cs1)c1cncn1-c1ccccc1`: 1.78% (active); `O=C(Nc1nnc(-c2ccc(Cl)s2)o1)c1ccc(Cl)s1`: 3.26% (active); `N=C(N)c1ccc(-c2cc(-c3ccccc3)on2)cc1`: -0.237% (active). Turning to `CC(c1cc(Cl)cc(Cl)c1)N(C)c1ncc2c(N)nc(N)nc2n1` (stereo unspecified), the percent growth is 5.31% (active). Regarding `CN1CCC(NCc2cccc(-c3ccc(S(=O)(=O)NCc4ccccc4)cc3)c2)CC1`, the percent growth was 3.47% (active). As for `O=C(c1ccco1)N(CCCn1ccnc1)c1nc2c(Cl)cccc2s1`, the percent growth was 3.24% (active). As to `CN1CCN(CCCOc2ncc(Nc3ncc(-c4ccc(C(F)(F)F)c(F)c4)nc3C(N)=O)cn2)CC1`, the percent growth is -0.0728% (active). As to `O=C(NC1CC1)c1ccc(N2CCOc3ccc(Cl)cc32)s1`, the percent growth is -2.78% (active). As for `COc1ccc(-c2cnc3ccc(N4CCCC4)nn23)cc1OC`, the percent growth is 0.205% (active).

For `CN1CCC(c2cc(-c3ccncc3)c(-c3ccc(F)cc3)[nH]2)CC1`, the percent growth is 1.72% (active). On the same count and under the same terms, next, `COc1cccc(-c2cc3c(Nc4cccnc4)nccc3[nH]2)c1`: 2.45% (active); `Cc1ccc2c(c1C)NC(=O)C21NN=C(c2ccccc2)S1` (stereo unspecified): 4.4% (active). Take `COc1ccccc1CNC(=O)c1cc(C2CC2)nc2c1cnn2C(C)C`: the percent growth was -2.92% (active). Consider `CC1=Nc2ccc(Cl)cc2C(O)(c2ccc(C)cc2)N1CCN1CCCCC1` (stereo unspecified), for which the percent growth is 2.85% (active). As for `CCc1c(C)nc(-n2nc(C)cc2NC(=O)c2ccccc2SC)[nH]c1=O`, the percent growth is 2.44% (active). `CCC(Sc1nc2ccccc2o1)C(=O)Nc1nccs1` (stereo unspecified): the percent growth was 0.757% (active).

On to `COc1cc(C2=NCCN2)cc2cc(-c3ccc(C4=NCCN4)cc3)oc12`, for which the percent growth was -1.77% (active). The same measure, in the same setting: as for `O=C(c1cc2ccccc2o1)N1CCN(Cc2ccc3c(c2)OCO3)CC1`, the figure is 3.51% (active); as for `c1ccc(C[C@@H]2CN(c3nccc(Oc4ccc(-n5ccnc5)cc4)n3)CCN2)cc1`, -0.802% (active); as for `CC(C)(C)n1nc(Cc2ccc(F)c(Cl)c2)c2c(N)ncnc21`, 1.18% (active). Consider `Cc1ccc(-c2nc(CN(Cc3ccccn3)C(C)C)cs2)o1`, for which the percent growth was 0.31% (active).
